{"source": "the supplement of paper PMC11732987", "about": "“Enantioselective OTUD7B fragment discovery through chemoproteomics screening and high-throughput optimisation” (Communications Chemistry, 2025)", "assay_in_all_cases": "log2 ratio of Biotin-Ahx-Ub-VS probe labelling (fragment/DMSO); higher = less target engagement (more negative = stronger competition), active = hit call of the paper (q ≤ 0.05, log2 ratio ≤ -1)", "settings_in_all_cases": "compound concentration: 200 uM; treatment time: 3 h", "key": {"USP19": {"target": "T1, USP19 (UniProt O94966)", "T1 sequence (whole entry)": "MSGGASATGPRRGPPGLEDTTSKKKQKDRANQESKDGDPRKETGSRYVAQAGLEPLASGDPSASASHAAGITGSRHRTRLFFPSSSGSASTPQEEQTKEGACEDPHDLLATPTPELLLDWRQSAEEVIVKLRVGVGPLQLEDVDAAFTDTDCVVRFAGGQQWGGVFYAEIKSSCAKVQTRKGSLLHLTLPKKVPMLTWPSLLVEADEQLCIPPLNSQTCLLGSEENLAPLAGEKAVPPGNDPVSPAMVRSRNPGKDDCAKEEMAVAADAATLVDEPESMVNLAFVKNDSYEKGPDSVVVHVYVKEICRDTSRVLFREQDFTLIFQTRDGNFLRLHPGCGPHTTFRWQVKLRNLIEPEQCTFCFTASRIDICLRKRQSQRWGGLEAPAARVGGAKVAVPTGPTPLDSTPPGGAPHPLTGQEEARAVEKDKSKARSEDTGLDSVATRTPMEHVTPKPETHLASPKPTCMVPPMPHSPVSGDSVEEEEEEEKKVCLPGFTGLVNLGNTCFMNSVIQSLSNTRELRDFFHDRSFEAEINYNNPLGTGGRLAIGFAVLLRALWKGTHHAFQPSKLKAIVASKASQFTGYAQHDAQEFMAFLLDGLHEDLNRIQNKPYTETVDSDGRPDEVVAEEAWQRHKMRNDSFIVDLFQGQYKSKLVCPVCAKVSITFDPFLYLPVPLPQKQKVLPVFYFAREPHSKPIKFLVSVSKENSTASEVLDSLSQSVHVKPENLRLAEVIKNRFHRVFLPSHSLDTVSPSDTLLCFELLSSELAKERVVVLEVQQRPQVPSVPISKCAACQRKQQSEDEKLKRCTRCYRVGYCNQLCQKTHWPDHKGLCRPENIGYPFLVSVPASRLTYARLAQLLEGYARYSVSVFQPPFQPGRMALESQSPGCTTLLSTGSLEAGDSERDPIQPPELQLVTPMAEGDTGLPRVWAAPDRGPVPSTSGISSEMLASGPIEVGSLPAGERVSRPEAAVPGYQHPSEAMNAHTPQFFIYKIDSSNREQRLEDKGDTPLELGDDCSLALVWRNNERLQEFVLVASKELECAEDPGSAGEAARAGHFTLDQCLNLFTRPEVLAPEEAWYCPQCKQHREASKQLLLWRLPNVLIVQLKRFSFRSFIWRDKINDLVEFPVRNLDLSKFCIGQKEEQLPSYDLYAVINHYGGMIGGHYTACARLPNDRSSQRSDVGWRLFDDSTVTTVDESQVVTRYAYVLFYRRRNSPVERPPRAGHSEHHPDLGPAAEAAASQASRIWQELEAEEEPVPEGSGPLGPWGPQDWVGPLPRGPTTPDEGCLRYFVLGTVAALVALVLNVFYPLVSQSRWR", "summary_of_the_method": "(§1)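 Labelled DUBs from HEK293T lysate were NeutrAvidin-enriched, digested with LysC and trypsin, and run by diaPASEF LC-MS/MS. Before that, each 495 µg sample in Tris/CHAPS/IGEPAL buffer with protease inhibitors was treated in triplicate with fragment at 200 µM or vehicle for 3 h, then with Biotin-Ahx-Ub-VS at 0.5 µM final for 1 h. Values are average log2 ratios of fragment over vehicle by unpaired t-test, based on global-median-normalised Spectronaut label-free quantities from proteins with ≥2 unique peptides.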"}, "USP22": {"target": "T2, USP22 (UniProt Q9UPT9)", "T2 sequence (whole entry)": "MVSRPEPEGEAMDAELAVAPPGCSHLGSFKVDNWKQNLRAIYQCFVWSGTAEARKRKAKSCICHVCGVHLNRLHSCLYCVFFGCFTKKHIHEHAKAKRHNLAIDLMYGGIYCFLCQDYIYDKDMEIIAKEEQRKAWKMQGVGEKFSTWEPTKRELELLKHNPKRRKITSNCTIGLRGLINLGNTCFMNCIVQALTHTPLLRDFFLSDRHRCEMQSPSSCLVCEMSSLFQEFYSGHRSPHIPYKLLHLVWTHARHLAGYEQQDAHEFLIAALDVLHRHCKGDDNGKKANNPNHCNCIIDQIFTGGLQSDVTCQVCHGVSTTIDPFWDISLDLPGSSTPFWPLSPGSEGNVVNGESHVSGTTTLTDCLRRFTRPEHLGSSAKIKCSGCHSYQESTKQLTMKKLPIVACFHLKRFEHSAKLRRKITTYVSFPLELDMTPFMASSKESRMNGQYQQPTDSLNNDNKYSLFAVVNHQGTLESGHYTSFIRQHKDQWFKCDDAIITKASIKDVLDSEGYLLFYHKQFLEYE", "summary_of_the_method": "as §1"}, "USP24": {"target": "USP24 (UniProt Q9UPU5)", "sequence (Q9UPU5 whole entry)": "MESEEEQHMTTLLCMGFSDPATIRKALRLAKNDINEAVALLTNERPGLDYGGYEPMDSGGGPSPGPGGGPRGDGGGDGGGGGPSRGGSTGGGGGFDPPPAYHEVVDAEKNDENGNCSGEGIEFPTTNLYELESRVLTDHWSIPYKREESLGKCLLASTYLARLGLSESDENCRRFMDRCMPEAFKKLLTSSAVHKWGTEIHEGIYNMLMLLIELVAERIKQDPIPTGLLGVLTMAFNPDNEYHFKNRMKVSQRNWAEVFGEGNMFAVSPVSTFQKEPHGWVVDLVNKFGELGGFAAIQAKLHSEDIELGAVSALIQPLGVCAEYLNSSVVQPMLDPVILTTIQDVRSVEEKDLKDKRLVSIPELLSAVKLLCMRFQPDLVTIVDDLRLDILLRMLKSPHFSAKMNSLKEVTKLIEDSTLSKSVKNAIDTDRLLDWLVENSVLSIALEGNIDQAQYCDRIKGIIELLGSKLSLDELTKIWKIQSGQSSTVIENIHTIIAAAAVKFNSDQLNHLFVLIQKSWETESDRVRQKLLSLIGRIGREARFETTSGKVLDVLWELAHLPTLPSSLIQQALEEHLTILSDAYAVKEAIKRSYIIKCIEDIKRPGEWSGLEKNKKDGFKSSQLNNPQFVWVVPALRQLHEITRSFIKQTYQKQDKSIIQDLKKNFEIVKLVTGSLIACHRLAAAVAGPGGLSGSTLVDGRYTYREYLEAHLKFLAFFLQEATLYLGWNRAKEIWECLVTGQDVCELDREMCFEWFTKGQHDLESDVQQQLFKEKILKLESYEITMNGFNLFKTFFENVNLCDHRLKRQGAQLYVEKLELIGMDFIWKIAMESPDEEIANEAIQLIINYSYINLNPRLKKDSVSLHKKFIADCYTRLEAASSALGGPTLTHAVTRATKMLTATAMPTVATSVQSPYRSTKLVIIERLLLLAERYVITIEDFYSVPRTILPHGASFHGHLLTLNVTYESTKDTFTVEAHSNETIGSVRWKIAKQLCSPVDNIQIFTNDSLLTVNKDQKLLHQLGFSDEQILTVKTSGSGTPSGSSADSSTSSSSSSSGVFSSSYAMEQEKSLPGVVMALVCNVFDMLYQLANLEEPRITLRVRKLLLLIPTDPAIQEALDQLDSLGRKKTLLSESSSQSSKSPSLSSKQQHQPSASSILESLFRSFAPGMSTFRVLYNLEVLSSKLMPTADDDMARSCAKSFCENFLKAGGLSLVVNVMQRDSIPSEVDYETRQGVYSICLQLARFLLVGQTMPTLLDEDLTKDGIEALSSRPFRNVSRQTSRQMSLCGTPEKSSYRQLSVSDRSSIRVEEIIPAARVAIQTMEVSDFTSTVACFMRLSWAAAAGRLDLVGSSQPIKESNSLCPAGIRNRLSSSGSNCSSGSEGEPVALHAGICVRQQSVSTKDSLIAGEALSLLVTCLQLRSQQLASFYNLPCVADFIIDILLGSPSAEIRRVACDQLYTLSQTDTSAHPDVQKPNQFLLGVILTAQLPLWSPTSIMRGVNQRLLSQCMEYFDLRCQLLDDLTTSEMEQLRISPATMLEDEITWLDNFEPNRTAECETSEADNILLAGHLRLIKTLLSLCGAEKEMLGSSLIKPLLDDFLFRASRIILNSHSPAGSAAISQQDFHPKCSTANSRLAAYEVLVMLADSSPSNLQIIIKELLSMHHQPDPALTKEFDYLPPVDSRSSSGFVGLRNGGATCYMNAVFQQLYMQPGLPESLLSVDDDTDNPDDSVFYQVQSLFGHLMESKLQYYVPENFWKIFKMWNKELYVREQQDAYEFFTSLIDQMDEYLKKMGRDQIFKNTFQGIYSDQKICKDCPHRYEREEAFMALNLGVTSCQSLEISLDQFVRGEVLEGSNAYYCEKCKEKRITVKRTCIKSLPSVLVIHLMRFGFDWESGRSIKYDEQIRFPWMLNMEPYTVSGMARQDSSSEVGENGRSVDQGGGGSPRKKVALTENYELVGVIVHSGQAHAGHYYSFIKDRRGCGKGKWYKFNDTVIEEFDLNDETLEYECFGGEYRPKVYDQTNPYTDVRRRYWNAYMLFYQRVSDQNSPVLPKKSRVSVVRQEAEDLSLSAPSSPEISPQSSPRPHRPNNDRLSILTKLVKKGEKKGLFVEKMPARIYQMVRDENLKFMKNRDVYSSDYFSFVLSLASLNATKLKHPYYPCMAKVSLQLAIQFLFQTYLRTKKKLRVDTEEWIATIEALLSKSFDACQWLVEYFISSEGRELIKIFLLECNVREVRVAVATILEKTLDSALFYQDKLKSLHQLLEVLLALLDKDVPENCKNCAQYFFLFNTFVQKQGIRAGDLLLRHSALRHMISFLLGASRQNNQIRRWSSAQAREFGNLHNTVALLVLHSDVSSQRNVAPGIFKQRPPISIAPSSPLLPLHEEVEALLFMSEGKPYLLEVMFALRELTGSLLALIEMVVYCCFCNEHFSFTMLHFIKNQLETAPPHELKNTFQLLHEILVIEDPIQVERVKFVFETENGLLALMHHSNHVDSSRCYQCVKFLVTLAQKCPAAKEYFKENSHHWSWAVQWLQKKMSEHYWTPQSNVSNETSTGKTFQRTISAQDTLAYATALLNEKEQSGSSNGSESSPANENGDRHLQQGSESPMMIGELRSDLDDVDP", "summary_of_the_method": "as §1"}, "USP25": {"target": "T3, USP25 (UniProt Q9UHP3)", "T3 sequence (whole entry)": "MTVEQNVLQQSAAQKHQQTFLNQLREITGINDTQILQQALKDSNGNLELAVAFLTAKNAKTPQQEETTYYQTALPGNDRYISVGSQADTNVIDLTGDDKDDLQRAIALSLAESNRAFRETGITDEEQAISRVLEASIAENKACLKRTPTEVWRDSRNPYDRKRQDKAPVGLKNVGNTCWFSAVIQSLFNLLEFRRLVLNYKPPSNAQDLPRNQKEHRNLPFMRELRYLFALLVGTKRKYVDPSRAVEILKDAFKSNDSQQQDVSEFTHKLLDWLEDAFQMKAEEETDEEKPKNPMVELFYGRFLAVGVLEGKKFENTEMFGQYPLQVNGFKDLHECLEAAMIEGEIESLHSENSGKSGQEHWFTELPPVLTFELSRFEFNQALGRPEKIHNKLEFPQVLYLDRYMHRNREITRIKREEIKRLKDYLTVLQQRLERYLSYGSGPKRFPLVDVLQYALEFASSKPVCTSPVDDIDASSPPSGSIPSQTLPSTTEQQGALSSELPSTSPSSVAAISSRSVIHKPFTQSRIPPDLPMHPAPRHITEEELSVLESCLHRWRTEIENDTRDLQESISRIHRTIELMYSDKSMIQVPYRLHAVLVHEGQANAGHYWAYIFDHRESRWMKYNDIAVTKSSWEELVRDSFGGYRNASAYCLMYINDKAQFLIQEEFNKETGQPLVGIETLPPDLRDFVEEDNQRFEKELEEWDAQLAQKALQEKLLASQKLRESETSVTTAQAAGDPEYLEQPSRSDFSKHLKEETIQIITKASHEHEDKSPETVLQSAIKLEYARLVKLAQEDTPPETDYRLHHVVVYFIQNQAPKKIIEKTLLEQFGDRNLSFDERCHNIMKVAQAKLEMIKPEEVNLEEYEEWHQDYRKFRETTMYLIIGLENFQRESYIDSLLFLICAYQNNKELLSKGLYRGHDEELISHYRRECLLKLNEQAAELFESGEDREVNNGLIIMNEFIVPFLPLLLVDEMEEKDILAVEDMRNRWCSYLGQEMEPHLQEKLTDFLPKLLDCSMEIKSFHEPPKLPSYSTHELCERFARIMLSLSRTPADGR", "summary_of_the_method": "as §1"}, "USP28": {"target": "T4, USP28 (UniProt Q96RU2)", "T4 sequence (whole entry)": "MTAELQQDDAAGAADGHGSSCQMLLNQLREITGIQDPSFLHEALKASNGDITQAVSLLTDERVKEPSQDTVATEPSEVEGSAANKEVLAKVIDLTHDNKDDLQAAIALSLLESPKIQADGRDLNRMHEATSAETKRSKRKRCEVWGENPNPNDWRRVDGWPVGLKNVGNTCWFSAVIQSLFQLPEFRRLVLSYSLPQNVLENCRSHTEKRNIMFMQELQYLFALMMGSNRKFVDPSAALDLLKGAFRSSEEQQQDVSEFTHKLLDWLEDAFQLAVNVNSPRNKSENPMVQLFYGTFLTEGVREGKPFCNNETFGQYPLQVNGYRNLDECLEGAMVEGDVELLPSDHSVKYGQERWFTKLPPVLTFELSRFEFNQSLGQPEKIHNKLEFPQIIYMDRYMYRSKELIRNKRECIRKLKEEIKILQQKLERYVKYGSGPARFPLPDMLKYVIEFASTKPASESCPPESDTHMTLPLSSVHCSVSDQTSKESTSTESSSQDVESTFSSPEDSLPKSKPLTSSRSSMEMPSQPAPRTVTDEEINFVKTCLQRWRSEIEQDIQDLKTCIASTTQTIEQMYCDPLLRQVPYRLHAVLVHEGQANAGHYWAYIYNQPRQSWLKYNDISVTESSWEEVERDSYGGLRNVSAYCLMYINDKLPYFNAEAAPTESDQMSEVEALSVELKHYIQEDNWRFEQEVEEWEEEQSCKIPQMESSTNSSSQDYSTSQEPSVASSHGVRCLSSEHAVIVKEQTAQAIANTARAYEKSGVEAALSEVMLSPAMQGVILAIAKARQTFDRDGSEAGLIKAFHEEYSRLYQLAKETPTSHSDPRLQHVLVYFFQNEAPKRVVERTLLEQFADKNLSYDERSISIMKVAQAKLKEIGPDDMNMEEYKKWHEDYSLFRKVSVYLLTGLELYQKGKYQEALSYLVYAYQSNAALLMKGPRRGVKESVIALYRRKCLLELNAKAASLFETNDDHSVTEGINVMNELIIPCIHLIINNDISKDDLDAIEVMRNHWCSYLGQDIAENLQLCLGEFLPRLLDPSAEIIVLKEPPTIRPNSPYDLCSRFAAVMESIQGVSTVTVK", "summary_of_the_method": "as §1"}}, "note": "A number with no mark means an inactive call.", "data": [{"smiles": "Cc1conc1C1CN(C(=O)CCl)C1", "values": [{"measurement": "log2 ratio of Biotin-Ahx-Ub-VS probe labelling", "setting": "USP19", "result": "-1.19 (active)"}, {"measurement": "log2 ratio of Biotin-Ahx-Ub-VS probe labelling", "setting": "USP22", "result": -0.421}, {"measurement": "log2 ratio of Biotin-Ahx-Ub-VS probe labelling", "setting": "USP24", "result": "-1.11 (active)"}, {"measurement": "log2 ratio of Biotin-Ahx-Ub-VS probe labelling", "setting": "USP25", "result": -0.81}, {"measurement": "log2 ratio of Biotin-Ahx-Ub-VS probe labelling", "setting": "USP28", "result": "-1.16 (active)"}]}]}
